Assays:
Test in all cases: DAPPL (digital affinity profiling via proximity ligation, sequencing); 10 mM Tris-HCl pH 7.5, 50 mM NaCl, 1 mM DTT, 4% glycerol, room temperature, 30 min; GST-TFs on glutathione beads, 16-mer random dsDNA library, 0.1% formaldehyde crosslink after washing; high values mean tight binding
Conditions in all cases: protein: recombinant; tags: N-terminal GST; dsDNA, one strand shown
[1] = molecular target: T1, GABPA (Homo sapiens, UniProt Q06546 1-454)
T1 sequence: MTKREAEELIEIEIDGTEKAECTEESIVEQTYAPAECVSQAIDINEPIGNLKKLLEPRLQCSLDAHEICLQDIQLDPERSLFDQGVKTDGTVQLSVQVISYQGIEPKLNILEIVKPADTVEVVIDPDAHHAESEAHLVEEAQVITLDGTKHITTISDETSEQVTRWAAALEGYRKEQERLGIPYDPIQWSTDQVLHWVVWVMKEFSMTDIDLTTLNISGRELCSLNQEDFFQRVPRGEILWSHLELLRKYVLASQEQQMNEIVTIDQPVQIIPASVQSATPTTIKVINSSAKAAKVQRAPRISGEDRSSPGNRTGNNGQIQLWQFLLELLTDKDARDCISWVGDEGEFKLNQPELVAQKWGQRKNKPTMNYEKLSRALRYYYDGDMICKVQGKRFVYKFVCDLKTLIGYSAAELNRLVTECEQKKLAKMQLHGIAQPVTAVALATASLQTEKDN
Method in brief: (§1)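 GST fusions of human transcription factors were expressed in yeast and captured with glutathione beads. Once given DNA barcodes and pooled alongside a tag-only sample, they were incubated for 30 min at room temperature with 200 nmole of a random double-stranded 16-mer DNA library in Tris/NaCl/DTT/glycerol buffer, then washed, crosslinked (0.1% formaldehyde), proximity-ligated, PCR-amplified and sequenced on an Illumina NextSeq500. The binding signal of each hexamer is its read frequency for a factor divided by its frequency for the tag-only sample.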

[2] = molecular target: ELF1 (Homo sapiens, UniProt P32519 1-619)
Method in brief: as §1

[3] = molecular target: T2, EHF (Homo sapiens, UniProt Q9NZC4 1-300)
T2 sequence: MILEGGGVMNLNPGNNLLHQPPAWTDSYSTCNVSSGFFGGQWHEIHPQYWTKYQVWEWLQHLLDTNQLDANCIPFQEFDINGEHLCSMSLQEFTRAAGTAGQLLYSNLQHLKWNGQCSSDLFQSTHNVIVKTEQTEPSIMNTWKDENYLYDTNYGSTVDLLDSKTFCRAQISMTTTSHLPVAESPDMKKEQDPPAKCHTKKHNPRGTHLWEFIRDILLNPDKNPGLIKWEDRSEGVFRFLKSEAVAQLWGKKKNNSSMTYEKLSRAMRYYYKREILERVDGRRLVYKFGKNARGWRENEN
Method in brief: as §1

[4] = molecular target: SPIB (Homo sapiens, UniProt Q01892 1-262)
Method in brief: as §1

[5] = molecular target: T3, ELK3 (Homo sapiens, UniProt P41970 1-407)
T3 sequence: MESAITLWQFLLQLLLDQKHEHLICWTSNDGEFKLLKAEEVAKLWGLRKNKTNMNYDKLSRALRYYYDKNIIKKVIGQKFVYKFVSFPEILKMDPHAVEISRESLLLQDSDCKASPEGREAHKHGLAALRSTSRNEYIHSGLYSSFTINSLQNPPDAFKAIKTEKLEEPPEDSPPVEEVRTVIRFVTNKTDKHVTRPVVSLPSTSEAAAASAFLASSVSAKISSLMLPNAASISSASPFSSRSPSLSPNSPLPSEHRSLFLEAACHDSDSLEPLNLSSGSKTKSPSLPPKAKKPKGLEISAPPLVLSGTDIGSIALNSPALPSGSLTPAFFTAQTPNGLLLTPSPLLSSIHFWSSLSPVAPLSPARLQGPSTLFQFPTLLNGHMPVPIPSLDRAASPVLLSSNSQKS
Method in brief: as §1

[6] = molecular target: T4, FEV (Homo sapiens, UniProt Q99581 1-238)
T4 sequence: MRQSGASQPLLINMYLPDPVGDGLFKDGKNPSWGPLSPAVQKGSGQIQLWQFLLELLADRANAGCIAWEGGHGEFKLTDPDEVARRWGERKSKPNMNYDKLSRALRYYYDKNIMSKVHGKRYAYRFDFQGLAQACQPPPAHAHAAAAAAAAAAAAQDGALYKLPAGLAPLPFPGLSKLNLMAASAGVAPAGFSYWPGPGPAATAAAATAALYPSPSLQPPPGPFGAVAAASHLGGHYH
Method in brief: as §1

[7] = molecular target: ETV5 (Homo sapiens, UniProt P41161 1-510)
Method in brief: as §1

[8] = molecular target: ELF4 (Homo sapiens, UniProt Q99607 1-663)
Method in brief: as §1

[9] = molecular target: T5, ELK4 (Homo sapiens, UniProt P28324-2 1-405)
T5 sequence: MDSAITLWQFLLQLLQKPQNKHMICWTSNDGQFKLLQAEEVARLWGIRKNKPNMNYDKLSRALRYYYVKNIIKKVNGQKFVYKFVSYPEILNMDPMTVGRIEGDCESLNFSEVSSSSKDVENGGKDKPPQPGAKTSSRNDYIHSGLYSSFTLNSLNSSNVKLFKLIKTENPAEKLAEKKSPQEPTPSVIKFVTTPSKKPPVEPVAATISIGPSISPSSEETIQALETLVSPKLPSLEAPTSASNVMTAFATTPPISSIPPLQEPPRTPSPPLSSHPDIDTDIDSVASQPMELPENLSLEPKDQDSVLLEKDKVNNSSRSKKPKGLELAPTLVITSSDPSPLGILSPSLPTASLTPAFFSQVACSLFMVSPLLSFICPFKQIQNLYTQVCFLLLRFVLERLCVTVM
Method in brief: as §1

[10] = molecular target: ETV1 (Homo sapiens, UniProt P50549 1-477)
Method in brief: as §1

[11] = molecular target: T6, ERF (Homo sapiens, UniProt P50548 1-548)
T6 sequence: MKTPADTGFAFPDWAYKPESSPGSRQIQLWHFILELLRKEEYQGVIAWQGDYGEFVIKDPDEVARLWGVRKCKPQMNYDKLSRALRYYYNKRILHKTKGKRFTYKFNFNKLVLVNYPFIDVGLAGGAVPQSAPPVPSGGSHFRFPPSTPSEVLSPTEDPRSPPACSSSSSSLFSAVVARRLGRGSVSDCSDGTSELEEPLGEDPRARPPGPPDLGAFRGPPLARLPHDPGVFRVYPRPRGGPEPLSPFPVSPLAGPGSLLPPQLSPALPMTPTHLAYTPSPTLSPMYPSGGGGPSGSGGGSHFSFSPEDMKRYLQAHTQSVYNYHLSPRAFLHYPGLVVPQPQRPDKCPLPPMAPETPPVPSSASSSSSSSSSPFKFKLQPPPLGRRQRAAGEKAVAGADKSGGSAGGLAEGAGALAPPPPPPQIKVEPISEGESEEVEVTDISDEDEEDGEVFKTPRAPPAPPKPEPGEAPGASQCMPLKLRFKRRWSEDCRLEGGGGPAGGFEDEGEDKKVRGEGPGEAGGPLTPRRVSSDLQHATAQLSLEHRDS
Method in brief: as §1

[12] = molecular target: T7, ETS2 (Homo sapiens, UniProt P15036 1-469)
T7 sequence: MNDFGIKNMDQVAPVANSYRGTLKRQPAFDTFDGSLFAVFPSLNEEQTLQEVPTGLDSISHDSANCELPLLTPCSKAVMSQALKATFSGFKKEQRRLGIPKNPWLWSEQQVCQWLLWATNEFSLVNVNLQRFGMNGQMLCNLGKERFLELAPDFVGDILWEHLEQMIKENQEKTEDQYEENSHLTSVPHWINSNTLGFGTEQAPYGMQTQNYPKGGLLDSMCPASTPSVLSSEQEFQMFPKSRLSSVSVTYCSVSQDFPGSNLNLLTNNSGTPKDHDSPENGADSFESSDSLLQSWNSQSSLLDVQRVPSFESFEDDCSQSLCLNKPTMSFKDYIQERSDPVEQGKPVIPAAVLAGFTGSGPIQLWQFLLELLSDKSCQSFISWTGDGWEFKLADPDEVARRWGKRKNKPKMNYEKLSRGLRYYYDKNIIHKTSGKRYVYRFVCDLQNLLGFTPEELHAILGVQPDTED
Method in brief: as §1

[13] = molecular target: T8, SPDEF (Homo sapiens, UniProt O95238 1-335)
T8 sequence: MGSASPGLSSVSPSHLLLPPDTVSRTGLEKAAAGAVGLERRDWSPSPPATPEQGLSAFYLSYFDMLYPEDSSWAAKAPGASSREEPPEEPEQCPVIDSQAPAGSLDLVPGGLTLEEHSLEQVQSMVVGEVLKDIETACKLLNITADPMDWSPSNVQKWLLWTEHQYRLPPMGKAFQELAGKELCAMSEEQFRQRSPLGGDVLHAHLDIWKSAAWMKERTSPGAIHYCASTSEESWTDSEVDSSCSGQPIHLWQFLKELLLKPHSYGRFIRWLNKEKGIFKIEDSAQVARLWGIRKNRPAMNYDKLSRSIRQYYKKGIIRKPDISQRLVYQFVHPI
Method in brief: as §1

[14] = molecular target: T9, ETV7 (Homo sapiens, UniProt Q9Y603 1-341)
T9 sequence: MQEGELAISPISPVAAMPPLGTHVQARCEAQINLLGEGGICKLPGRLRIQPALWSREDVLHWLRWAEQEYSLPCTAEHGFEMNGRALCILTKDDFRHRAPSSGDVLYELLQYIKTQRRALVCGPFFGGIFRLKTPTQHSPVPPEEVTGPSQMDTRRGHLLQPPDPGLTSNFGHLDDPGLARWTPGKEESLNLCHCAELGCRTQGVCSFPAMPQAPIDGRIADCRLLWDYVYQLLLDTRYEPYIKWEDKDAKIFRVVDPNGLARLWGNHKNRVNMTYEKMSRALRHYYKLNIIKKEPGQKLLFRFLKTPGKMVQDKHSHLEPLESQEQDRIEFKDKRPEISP
Method in brief: as §1

[15] = molecular target: T10, ETV3 (Homo sapiens, UniProt P41162-2 1-143)
T10 sequence: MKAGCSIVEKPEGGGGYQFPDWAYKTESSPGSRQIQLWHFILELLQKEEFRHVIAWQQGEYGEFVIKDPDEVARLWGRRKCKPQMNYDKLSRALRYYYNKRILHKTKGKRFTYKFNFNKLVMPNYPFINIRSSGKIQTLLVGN
Method in brief: as §1

[16] = molecular target: ETV6 (Homo sapiens, UniProt P41212 1-452)
Method in brief: as §1

Sequence of SPIB (Q01892 whole entry): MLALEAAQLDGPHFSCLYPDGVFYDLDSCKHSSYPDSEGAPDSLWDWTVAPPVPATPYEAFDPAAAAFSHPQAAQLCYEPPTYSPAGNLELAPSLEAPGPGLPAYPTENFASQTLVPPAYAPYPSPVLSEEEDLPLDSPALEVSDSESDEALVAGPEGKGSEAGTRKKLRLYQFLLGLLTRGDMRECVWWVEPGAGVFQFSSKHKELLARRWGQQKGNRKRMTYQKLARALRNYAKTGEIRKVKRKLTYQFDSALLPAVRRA
Sequence of ELF4 (Q99607 whole entry): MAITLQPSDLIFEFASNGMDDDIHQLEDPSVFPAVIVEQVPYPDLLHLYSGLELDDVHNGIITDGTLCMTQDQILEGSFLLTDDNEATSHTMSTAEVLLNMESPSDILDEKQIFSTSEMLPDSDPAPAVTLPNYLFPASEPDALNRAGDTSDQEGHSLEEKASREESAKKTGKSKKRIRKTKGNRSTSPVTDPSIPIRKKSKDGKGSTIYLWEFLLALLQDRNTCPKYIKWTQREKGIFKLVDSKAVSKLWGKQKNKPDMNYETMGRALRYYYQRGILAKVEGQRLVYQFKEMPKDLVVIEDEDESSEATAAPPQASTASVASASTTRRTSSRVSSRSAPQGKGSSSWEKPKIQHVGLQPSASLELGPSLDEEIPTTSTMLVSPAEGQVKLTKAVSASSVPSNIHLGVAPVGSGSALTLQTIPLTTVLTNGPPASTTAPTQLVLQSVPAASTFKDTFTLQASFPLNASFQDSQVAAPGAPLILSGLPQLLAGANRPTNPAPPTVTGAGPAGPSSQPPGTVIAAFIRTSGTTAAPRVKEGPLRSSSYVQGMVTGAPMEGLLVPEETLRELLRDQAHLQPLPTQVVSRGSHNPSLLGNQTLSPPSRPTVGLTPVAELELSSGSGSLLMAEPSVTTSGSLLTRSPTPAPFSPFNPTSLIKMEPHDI
Sequence of ETV5 (P41161 whole entry): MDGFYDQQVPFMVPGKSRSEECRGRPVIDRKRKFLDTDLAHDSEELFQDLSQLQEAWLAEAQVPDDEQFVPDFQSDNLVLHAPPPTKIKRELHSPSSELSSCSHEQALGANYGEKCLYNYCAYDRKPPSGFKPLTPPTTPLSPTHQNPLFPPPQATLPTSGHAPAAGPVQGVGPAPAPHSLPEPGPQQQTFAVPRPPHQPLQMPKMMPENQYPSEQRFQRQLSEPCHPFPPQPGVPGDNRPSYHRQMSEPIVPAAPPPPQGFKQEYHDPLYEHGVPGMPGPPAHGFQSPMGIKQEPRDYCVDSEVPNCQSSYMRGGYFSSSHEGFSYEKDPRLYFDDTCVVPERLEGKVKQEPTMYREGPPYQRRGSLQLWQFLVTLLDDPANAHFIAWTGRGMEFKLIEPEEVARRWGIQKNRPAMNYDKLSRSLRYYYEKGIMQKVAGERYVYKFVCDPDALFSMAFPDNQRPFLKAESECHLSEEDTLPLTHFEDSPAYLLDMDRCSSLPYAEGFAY
Sequence of ELF1 (P32519 whole entry): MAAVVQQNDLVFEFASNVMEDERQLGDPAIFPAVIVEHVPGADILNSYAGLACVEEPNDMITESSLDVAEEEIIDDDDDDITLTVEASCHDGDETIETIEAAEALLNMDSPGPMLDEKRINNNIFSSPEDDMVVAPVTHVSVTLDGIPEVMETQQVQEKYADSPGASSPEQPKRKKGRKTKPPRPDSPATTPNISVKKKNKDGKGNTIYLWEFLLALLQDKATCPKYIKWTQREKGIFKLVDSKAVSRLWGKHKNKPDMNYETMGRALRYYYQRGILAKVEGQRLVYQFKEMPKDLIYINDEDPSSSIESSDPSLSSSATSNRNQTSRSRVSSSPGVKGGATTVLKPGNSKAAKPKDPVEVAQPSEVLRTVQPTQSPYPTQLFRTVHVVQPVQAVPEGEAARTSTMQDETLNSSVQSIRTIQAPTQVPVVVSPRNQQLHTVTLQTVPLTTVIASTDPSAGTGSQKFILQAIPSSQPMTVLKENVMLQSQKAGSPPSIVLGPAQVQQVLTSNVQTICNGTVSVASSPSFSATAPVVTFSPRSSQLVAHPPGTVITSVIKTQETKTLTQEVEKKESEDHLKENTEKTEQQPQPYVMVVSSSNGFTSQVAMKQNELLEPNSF
Sequence of ETV1 (P50549 whole entry): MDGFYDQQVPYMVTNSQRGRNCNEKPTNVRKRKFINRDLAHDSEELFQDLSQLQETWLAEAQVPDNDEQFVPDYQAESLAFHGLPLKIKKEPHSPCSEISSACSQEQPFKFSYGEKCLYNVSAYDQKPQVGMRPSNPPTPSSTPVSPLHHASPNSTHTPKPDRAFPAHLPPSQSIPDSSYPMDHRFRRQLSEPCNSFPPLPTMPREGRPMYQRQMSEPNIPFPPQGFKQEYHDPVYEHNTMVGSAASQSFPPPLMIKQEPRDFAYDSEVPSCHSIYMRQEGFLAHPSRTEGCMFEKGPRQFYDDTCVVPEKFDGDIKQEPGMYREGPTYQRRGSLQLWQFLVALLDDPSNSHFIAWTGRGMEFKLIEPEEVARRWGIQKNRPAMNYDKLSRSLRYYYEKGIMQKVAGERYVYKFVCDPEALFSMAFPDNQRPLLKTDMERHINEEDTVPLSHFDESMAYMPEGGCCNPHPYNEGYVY
Sequence of ETV6 (P41212 whole entry): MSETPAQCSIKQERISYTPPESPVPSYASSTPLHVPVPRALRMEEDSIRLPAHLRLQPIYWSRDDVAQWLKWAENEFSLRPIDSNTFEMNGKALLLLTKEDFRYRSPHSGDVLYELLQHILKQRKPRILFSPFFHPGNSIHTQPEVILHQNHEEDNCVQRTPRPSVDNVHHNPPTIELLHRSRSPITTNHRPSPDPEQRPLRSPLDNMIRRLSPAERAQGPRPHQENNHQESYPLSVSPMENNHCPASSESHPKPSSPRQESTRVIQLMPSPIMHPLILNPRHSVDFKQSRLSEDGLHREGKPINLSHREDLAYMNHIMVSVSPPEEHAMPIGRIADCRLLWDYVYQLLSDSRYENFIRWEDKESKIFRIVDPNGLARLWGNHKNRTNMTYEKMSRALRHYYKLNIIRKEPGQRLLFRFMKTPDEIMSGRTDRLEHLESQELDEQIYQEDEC

What does the source list for GTAACC?
binding signal [1]: 1.01 fold enrichment (6-mer frequency, TF over GST control); binding signal [2]: 1.05 fold enrichment (6-mer frequency, TF over GST control); binding signal [3]: 1.11 fold enrichment (6-mer frequency, TF over GST control); binding signal [4]: 1.1 fold enrichment (6-mer frequency, TF over GST control); binding signal [5]: 1.04 fold enrichment (6-mer frequency, TF over GST control); binding signal [6]: 1.04 fold enrichment (6-mer frequency, TF over GST control); binding signal [7]: 1.05 fold enrichment (6-mer frequency, TF over GST control); binding signal [8]: 1.05 fold enrichment (6-mer frequency, TF over GST control); binding signal [9]: 1.02 fold enrichment (6-mer frequency, TF over GST control); binding signal [10]: 1.09 fold enrichment (6-mer frequency, TF over GST control); binding signal [11]: 1.11 fold enrichment (6-mer frequency, TF over GST control); binding signal [12]: 1.1 fold enrichment (6-mer frequency, TF over GST control); binding signal [13]: 1.03 fold enrichment (6-mer frequency, TF over GST control); binding signal [14]: 1.07 fold enrichment (6-mer frequency, TF over GST control); binding signal [15]: 1.13 fold enrichment (6-mer frequency, TF over GST control); binding signal [16]: 1.07 fold enrichment (6-mer frequency, TF over GST control)

Source: paper PMC7862700, “An all-to-all approach to the identification of sequence-specific readers for epigenetic DNA modifications on cytosine”
